Data: PubChem BioAssay (NCI)
The panel holds about 79,000 compounds, 15% with a hit somewhere; the sample as a whole holds those more often. Calls of active or inactive are those of the source. No stated cut-off is given here; in the data, active means growth inhibition above about 70%; inactive means the rest.

Legend:
[1] = NCI Yeast Anticancer Drug Screen. Data for the rad52 strain (AID 147);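 further: 0% = growth of vehicle-treated control cultures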; settings: S. cerevisiae rad52 mutant growth inhibition, active compounds read high
Method in brief: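 Yeast strain carrying a DNA damage repair alteration was exposed to test compounds. Growth inhibition was measured relative to vehicle-treated controls.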

[2] = NCI Yeast Anticancer Drug Screen. Data for the wt1 strain (AID 149);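 further: 0% = growth of vehicle-treated wt1 cultures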; settings: S. cerevisiae wt1 strain (SPY 50644) growth inhibition, active compounds read high
Method in brief: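 The wt1 strain was treated with compounds, and growth was compared with vehicle-treated cultures to give inhibition.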

[3] = NCI Yeast Anticancer Drug Screen. Data for the rad50EPP+ strain (AID 151);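 further: 0% = growth of vehicle-treated control cultures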; settings: S. cerevisiae rad50 mutant strain, active compounds read high
Method in brief: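 Yeast strain carrying rad50 alteration (rad50EPP+) exposed to compounds; growth inhibition measured relative to vehicle-treated controls.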

[4] = NCI Yeast Anticancer Drug Screen. Data for the mgt1 strain (AID 153); settings: S. cerevisiae mgt1 mutant growth inhibition, active compounds read high
Method in brief: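 Yeast mgt1 strain (DNA repair/cell-cycle alteration panel) exposed to compounds; growth inhibition measured relative to vehicle-treated controls.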

[5] = NCI Yeast Anticancer Drug Screen. Data for the rad50 strain (AID 155);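 further: 0% = growth of vehicle-only cultures of the same strain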; settings: S. cerevisiae rad50 strain growth inhibition, active compounds read high
Method in brief: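 Cells are treated with compound, grown, and their growth is then scored against vehicle-only cultures of the same repair-deficient yeast strain.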

[6] = NCI Yeast Anticancer Drug Screen. Data for the mec2-1 strain (AID 157); settings: S. cerevisiae mec2-1 strain, active compounds read high
Method in brief: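 mec2-1 yeast strain, carrying an alteration in DNA damage repair or cell cycle control, was exposed to compounds; growth inhibition was measured relative to vehicle-treated controls.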

[7] = NCI Yeast Anticancer Drug Screen. Data for the rad14 strain (AID 159);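 further: 0% = growth of vehicle-treated control cultures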; settings: S. cerevisiae rad14 strain growth inhibition, active compounds read high
Method in brief: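 Readout: yeast growth inhibition, referenced to vehicle-only cultures. Strain bears a defined alteration in DNA damage repair.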

[8] = NCI Yeast Anticancer Drug Screen. Data for the sgs1 mgt1 strain (AID 161);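 further: 0% = growth of cultures given vehicle only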; settings: S. cerevisiae sgs1 mgt1 strain, active compounds read high
Method in brief: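 Growth of a repair-deficient yeast mutant was monitored after compound treatment and expressed as inhibition relative to vehicle-treated cultures.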

[9] = NCI Yeast Anticancer Drug Screen. Data for the CLN2oe strain (AID 163);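 further: 0% = growth of vehicle-only control cultures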; settings: S. cerevisiae CLN2oe strain, active compounds read high
Method in brief: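 Yeast cells carrying a defined cell-cycle control alteration were exposed to test compounds. Growth inhibition was scored against vehicle-treated control cultures.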

[10] = NCI Yeast Anticancer Drug Screen. Data for the cln2 rad14 strain (AID 165);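 further: 0% = growth equal to vehicle treated cultures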; settings: S. cerevisiae cln2 rad14 strain, active compounds read high
Method in brief: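 Yeast carrying cln2 and rad14 alterations (cell cycle control and DNA damage repair) were exposed to compounds. Growth inhibition was measured against vehicle-treated controls.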

[11] = NCI Yeast Anticancer Drug Screen. Data for the bub3 strain (AID 167); settings: S. cerevisiae bub3 mutant strain, active compounds read high
Method in brief: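 Part of a panel of yeast mutants defective in DNA damage repair or cell cycle regulation. Each strain is grown with compound, and inhibition is calculated relative to solvent-treated cultures.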

[12] = NCI Yeast Anticancer Drug Screen. Data for the wt2 strain (AID 169);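 further: 0% = growth of vehicle-treated yeast cultures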; settings: S. cerevisiae wt2 strain growth inhibition, active compounds read high
Method in brief: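 Yeast cells were exposed to test compounds, and growth inhibition was measured relative to vehicle-treated controls.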

[13] = NCI Yeast Anticancer Drug Screen. Data for the mlh1 strain (AID 171);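 further: 0% = growth of vehicle-treated control cultures of the same strain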; settings: S. cerevisiae mlh1 strain growth inhibition, active compounds read high
Method in brief: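 Yeast carrying a defined genetic alteration in DNA damage repair or cell cycle control were exposed to test compounds. Growth inhibition was measured relative to vehicle-treated controls.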

[14] = NCI Yeast Anticancer Drug Screen. Data for the sgs1 strain (AID 173);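 further: 0% = growth of vehicle-only control cultures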; settings: S. cerevisiae sgs1 mutant, active compounds read high
Method in brief: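 Yeast mutant strains carrying defined defects in DNA damage repair or cell cycle control were exposed to test compounds. Growth inhibition was scored against vehicle-treated controls.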

[15] = NCI Yeast Anticancer Drug Screen. Data for the mlh1 rad18 strain (AID 175); settings: S. cerevisiae mlh1 rad18 strain growth inhibition, active compounds read high
Method in brief: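 Growth inhibition of the yeast strain was measured after compound exposure and expressed relative to vehicle-treated controls. The strain carries defined defects in DNA damage repair.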

[16] = NCI Yeast Anticancer Drug Screen. Data for the rad18 strain (AID 177); settings: S. cerevisiae rad18 mutant growth inhibition, active compounds read high
Method in brief: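 Yeast carrying a defined DNA damage repair alteration were exposed to compounds. Growth inhibition was expressed relative to vehicle-treated controls.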

[17] = at 5.0 µM (retest, dose inferred, filed as 0.5)
[18] = at 50.0 µM (retest, dose inferred, filed as 5.0)

Measured: growth inhibition

O=C1C=CC(=Nc2cccc3c2-c2ccccc2C3=O)O1
active: [1]; at 33.0 µM 97% | [1]; at 100.0 µM 98% | [2]; at 33.0 µM 99% | [2]; at 100.0 µM 99% | [3]; at 33.0 µM 89% | [3]; at 100.0 µM 97% | [4]; at 11.0 µM 71% | [4]; at 33.0 µM 99% | [4]; at 100.0 µM 99% | [5]; at 11.0 µM 79% | [5]; at 33.0 µM 98% | [5]; [18] 99% | [5]; at 50.0 µM 99.5% | [5]; at 100.0 µM 97% | [6]; at 11.0 µM 75% | [6]; at 33.0 µM 99% | [6]; [18] 99% | [6]; at 50.0 µM 99.5% | [6]; at 100.0 µM 99% | [7]; at 11.0 µM 94% | [7]; at 33.0 µM 99% | [7]; at 100.0 µM 98% | [8]; [18] 99% | [8]; at 50.0 µM 99.6% | [9]; at 33.0 µM 99% | [9]; at 100.0 µM 98% | [10]; [18] 99% | [10]; at 50.0 µM 98.7% | [11]; at 11.0 µM 72% | [11]; at 33.0 µM 97% | [11]; [18] 99% | [11]; at 50.0 µM 99.7% | [11]; at 100.0 µM 98% | [12]; at 11.0 µM 79% | [12]; at 33.0 µM 99% | [12]; at 100.0 µM 99% | [13]; at 11.0 µM 84% | [13]; at 33.0 µM 99% | [13]; at 100.0 µM 99% | [14]; at 11.0 µM 83% | [14]; at 33.0 µM 99% | [14]; at 100.0 µM 99% | [15]; [18] 99% | [15]; at 50.0 µM 85% | [16]; at 11.0 µM 83% | [16]; at 33.0 µM 99% | [16]; at 100.0 µM 98%
inactive: [1]; at 1.2 µM 3% | [1]; at 3.7 µM 16% | [1]; at 11.0 µM 67% | [2]; at 1.2 µM -2% | [2]; at 3.7 µM 8% | [2]; at 11.0 µM 42% | [3]; at 1.2 µM 4% | [3]; at 3.7 µM 24% | [3]; at 11.0 µM 61% | [4]; at 1.2 µM 1% | [4]; at 3.7 µM 17% | [5]; at 1.2 µM 3% | [5]; at 3.7 µM 19% | [5]; [17] 26% | [6]; at 1.2 µM 6% | [6]; at 3.7 µM 23% | [6]; [17] 36% | [7]; at 1.2 µM 5% | [7]; at 3.7 µM 18% | [8]; [17] 36% | [9]; at 1.2 µM -3% | [9]; at 3.7 µM 5% | [9]; at 11.0 µM 60% | [10]; [17] 14% | [11]; at 1.2 µM -7% | [11]; at 3.7 µM 0% | [11]; [17] 14% | [12]; at 1.2 µM -3% | [12]; at 3.7 µM 12% | [13]; at 1.2 µM 7% | [13]; at 3.7 µM 18% | [14]; at 1.2 µM 7% | [14]; at 3.7 µM 25% | [15]; [17] 28% | [16]; at 1.2 µM 8% | [16]; at 3.7 µM 23%

CNCC(C)CNC
active: [5]; at 50.0 µM 73.8%
inactive: [1]; at 1.2 µM -40% | [1]; at 3.7 µM -51% | [1]; at 11.0 µM -46% | [1]; at 33.0 µM -50% | [1]; at 100.0 µM -52% | [2]; at 1.2 µM -25% | [2]; at 3.7 µM -14% | [2]; at 11.0 µM -5% | [2]; at 33.0 µM -8% | [2]; at 100.0 µM -21% | [3]; at 1.2 µM -14% | [3]; at 3.7 µM -29% | [3]; at 11.0 µM -23% | [3]; at 33.0 µM -2% | [3]; at 100.0 µM -19% | [4]; at 1.2 µM 9% | [4]; at 3.7 µM 17% | [4]; at 11.0 µM 25% | [4]; at 33.0 µM 4% | [4]; at 100.0 µM 5% | [5]; at 1.2 µM 4% | [5]; at 3.7 µM -14% | [5]; [17] -6% | [5]; at 11.0 µM -28% | [5]; at 33.0 µM -27% | [5]; [18] 22% | [5]; at 100.0 µM -23% | [6]; at 1.2 µM -12% | [6]; at 3.7 µM -15% | [6]; [17] 10% | [6]; at 11.0 µM -19% | [6]; at 33.0 µM -27% | [6]; [18] 39% | [6]; at 50.0 µM 42.5% | [6]; at 100.0 µM -26% | [7]; at 1.2 µM -18% | [7]; at 3.7 µM -15% | [7]; at 11.0 µM -13% | [7]; at 33.0 µM -12% | [7]; at 100.0 µM -18% | [8]; [17] 2% | [8]; [18] 25% | [8]; at 50.0 µM 23.3% | [9]; at 1.2 µM 15% | [9]; at 3.7 µM 6% | [9]; at 11.0 µM -1% | [9]; at 33.0 µM -7% | [9]; at 100.0 µM -12% | [10]; [17] 20% | [10]; [18] 63% | [10]; at 50.0 µM 66.2% | [11]; at 1.2 µM -11% | [11]; at 3.7 µM 1% | [11]; [17] -9% | [11]; at 11.0 µM -8% | [11]; at 33.0 µM -33% | [11]; [18] 69% | [11]; at 50.0 µM -2.65% | [11]; at 100.0 µM -50%
